Data taken from PubChem BioAssay (NCI).
About 83,000 compounds went through this panel and 20% of them were active in at least one assay; those are over-represented in the sample as a whole.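 Plates (96-well) were seeded with cells, treated with compound at one concentration, and incubated for 48 hours before percent growth was determined.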 Calls of active or inactive are those of the source. Rule for the calls: active = growth percent below 10; inactive = the rest.

Key:
Assay in all cases: NCI-60 one-dose screen, 48 h (100 = growth as untreated, 0 = no growth, -100 = all killed)
Details in all cases: 10 µM unless noted
[1] = test system: HCT-15 colon
[2] = test system: HT29 colon
[3] = test system: SNB-19 CNS
[4] = test system: PC-3 prostate
[5] = test system: SK-MEL-5 melanoma
[6] = test system: UACC-62 melanoma
[7] = test system: LOX IMVI melanoma
[8] = test system: SK-MEL-28 melanoma
[9] = test system: SK-MEL-2 melanoma
[10] = test system: EKVX NSCLC
[11] = test system: SN12C renal
[12] = test system: UO-31 renal
[13] = test system: TK-10 renal
[14] = test system: ACHN renal
[15] = test system: A498 renal
[16] = test system: CCRF-CEM leukemia
[17] = test system: MOLT-4 leukemia
[18] = test system: CAKI-1 renal
[19] = test system: U251 CNS

Measured: growth

Clc1cc2c(nn1)Nc1ccccc1S2
active: [9] -4.79%
inactive: [1] 101% | [2] 102% | [3] 88.5% | [4] 92.4% | [5] 95% | [6] 95.2% | [7] 98.6% | [8] 109% | [10] 52.3% | [11] 97.1% | [12] 106% | [13] 129% | [14] 99.1% | [15] 89.1% | [16] 93.7% | [17] 96.3%

O=C1/C(=C/c2ccc(Cl)cc2)CN(Cc2cn(CCNc3ccnc4cc(Cl)ccc34)nn2)C/C1=C\c1ccc(Cl)cc1
active: [1] -82% | [2] -100% | [3] -92.2% | [4] -86.5% | [5] -100% | [6] -87.1% | [7] -93% | [8] -100% | [9] -89% | [11] -76.1% | [12] -97.1% | [13] -89% | [14] -100% | [18] 6.59% | [15] -100% | [16] -7.97% | [17] -20.7%

C=C1C(=O)O[C@H]2[C@H]1CC/C(Cn1cc(CNC(=O)/C=C/c3c[nH]c4ccccc34)nn1)=C\CC[C@@]1(C)O[C@@H]21
inactive: [1] 94.4% | [2] 92.4% | [3] 91.5% | [4] 95.3% | [5] 83.8% | [6] 87.6% | [7] 67.3% | [8] 91.7% | [9] 90.9% | [10] 99.5% | [12] 92.6% | [13] 123% | [14] 94% | [18] 88.9% | [15] 98.9% | [17] 89.5%
active: [16] 1.25%

Cc1cc(N/N=C/c2nc(-c3ccccc3)oc2C)c2cc(Cl)ccc2n1
inactive: [5] 20.4% | [6] 86.3% | [9] 110% | [18] 14.4% | [15] 68.4%
active: [1] -83.3% | [2] -78.1% | [3] -31.2% | [4] -61.1% | [7] -76.8% | [8] -96.4% | [10] -59.4% | [11] -84.9% | [12] -99.2% | [13] -76.3% | [14] -80.1% | [16] -34.6% | [17] -39.2%

CN1C(=O)N(C)C2C1NN=c1s/c(=C\C=C\c3ccccc3)c(=O)n12 (stereo not drawn)
inactive: [1] 32.4% | [2] 20.7% | [3] 57.9% | [19] 63.7% | [4] 40.9% | [6] 43.6% | [7] 46.4% | [8] 68.4% | [9] 61.6% | [10] 69.9% | [11] 83.5% | [12] 70.3% | [13] 80% | [14] 63.8% | [18] 46.1% | [16] 53.8% | [17] 65.2%

C=CCn1c2ccccc2c2c3c(c4c5ccccc5n(CC=C)c4c21)C(=O)N(O)C3=O
inactive: [1] 35.5% | [2] 19.2% | [3] 36.1% | [19] 11.5% | [4] 21.8% | [9] 70.4% | [10] 66% | [15] 23.7% | [16] 10.2%
active: [5] -48.5% | [7] -81.2% | [11] 9.32% | [12] -47% | [14] -33.6% | [17] -10.4%

S=C(S)NCCc1c[nH]c2ccccc12
inactive: [1] 97.2% | [2] 110% | [3] 96.3% | [19] 108% | [4] 91.4% | [6] 88.4% | [7] 87.2% | [8] 113% | [9] 99.6% | [10] 100% | [11] 91.8% | [12] 62.8% | [13] 128% | [14] 101% | [18] 81.2% | [16] 81.5% | [17] 93.6%

CN(C)c1cccc2c(S(=O)(=O)/N=C(\N)Nc3nc4ccccc4s3)cccc12
inactive: [1] 42.9% | [2] 48.2% | [3] 53.6% | [4] 48.2% | [5] 40.5% | [6] 42.8% | [7] 51.7% | [8] 78.9% | [9] 15.3% | [10] 71.3% | [11] 88.4% | [12] 56.8% | [13] 91.4% | [14] 84.2% | [18] 54% | [15] 74.5% | [16] 69.1% | [17] 60.6%

CCn1c2ccccc2c2cc(NC(=O)Nc3ccc([N+](=O)[O-])cc3C)ccc21
inactive: [1] 25.5% | [2] 17.9% | [3] 66.6% | [4] 19.2% | [5] 48.1% | [6] 38.9% | [7] 39.2% | [8] 67.2% | [9] 53% | [10] 62.3% | [12] 23.6% | [13] 53.8% | [14] 31.9% | [15] 65.7% | [17] 17.9%
active: [18] -4.18% | [16] 9.61%
